Reference: PubChem BioAssay
For some of these results: Entries with a potency or affinity are not part of this list. The list shows a part of the results. Calls of active or inactive are those of the source.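 How the source made its calls, unless noted: active means membrane potential signal moving either way by over 3 SD of the maximum-effect control, in both duplicate plates, meaning non-specific; inactive means the rest.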

Assays:
[1] = system: TRPC4 beta (transient receptor potential cation channel C4), mouse; assay: TRPC4 cation channel opening, retest – cell-based, Fluo4 calcium, HEK293 TRPC4beta/mu-opioid, duplicates, 10 µM, confirmation (AID 2426;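 active means fluorescence ratio normalized to control raised more than 50% in primary screen plus both repeat runs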;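 further: percent rise of integrated ratio over buffer wells lacking compound which define 0%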); conditions: Fluo4 calcium fluorescence, at 10 µM; stronger effect = higher value
[2] = system: transient receptor potential cation channel C4 beta (TRPC4), mouse; assay: TRPC4 cation channel opening, second retest – cell-based, second round, Fluo4, HEK293 TRPC4beta/mu-opioid, 1 µM, confirmation (AID 2461;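 active means primary screen active and over 50% activation in each of two duplicate runs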); conditions: Fluo4 calcium fluorescence, at 1 µM; stronger effect = higher value
[3] = system: TRPC4 (transient receptor potential cation channel C4 beta), mouse; assay: potentiation of DAMGO EC20 TRPC4 response – cell-based, second round, Fluo-4, HEK293 TRPC4beta/mu-opioid, 1 µM, confirmation (AID 2554;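 active means primary screen hit whose fluorescence ratio, in both repeats, exceeds the weak agonist control mean by 3 SD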); conditions: DAMGO EC20, Fluo-4 calcium flux, at 1 µM; stronger effect = higher value
[4] = system: TRPC4 beta (transient receptor potential cation channel C4), mouse; assay: potentiation of DAMGO EC20 TRPC4 response – cell-based, Fluo-4, HEK293 TRPC4beta/mu-opioid, confirmation (AID 2555;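 active means primary screen hit whose calcium fluorescence ratio, in both repeats, exceeds the weak agonist control mean by 3 SD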); conditions: DAMGO EC20, Fluo-4 calcium flux, at 10 µM; stronger effect = higher value
[5] = molecular target: Short transient receptor potential channel 4 (Mus musculus) (UniProt Q9QUQ5); assay: blockers of DAMGO-evoked TRPC4 calcium flux – cell-based, Fluo4, HEK293 TRPC4beta/mu-opioid, confirmation (AID 2636;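 active means calcium signal cut by more than 3 SD below the full-agonist control yet still positive, in both repeats and the earlier primary screen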); conditions: at 10 µM; stronger effect = higher value
Chain of Short transient receptor potential channel 4 (Mus musculus) (Q9QUQ5 whole entry, looked up): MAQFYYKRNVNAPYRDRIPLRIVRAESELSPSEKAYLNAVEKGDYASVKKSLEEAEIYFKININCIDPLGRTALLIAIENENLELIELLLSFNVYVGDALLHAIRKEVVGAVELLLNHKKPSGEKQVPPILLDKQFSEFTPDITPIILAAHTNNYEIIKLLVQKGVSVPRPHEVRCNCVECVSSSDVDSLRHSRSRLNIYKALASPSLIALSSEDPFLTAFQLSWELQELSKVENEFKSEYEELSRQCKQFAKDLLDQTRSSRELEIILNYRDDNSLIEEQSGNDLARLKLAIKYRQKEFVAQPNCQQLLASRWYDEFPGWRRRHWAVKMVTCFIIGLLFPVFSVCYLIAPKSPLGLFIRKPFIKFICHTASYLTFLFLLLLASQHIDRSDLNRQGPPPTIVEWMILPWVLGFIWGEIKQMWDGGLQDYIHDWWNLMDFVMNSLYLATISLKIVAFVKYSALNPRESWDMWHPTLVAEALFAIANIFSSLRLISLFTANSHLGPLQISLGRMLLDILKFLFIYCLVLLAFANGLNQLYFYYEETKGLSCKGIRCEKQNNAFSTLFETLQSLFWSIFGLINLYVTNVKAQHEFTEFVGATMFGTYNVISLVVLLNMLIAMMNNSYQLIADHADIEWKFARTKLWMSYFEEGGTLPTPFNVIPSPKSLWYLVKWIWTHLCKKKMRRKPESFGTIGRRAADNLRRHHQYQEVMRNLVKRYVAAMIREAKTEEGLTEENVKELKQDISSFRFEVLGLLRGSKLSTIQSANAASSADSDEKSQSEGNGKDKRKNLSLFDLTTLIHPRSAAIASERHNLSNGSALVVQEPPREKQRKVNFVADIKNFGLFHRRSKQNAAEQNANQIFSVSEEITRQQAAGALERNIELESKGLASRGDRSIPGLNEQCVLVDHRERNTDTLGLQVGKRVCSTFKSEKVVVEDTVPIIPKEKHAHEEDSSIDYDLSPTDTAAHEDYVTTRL

[6] = molecular target: Short transient receptor potential channel 4 (Mus musculus) (UniProt Q9QUQ5); assay: blockers of DAMGO-evoked TRPC4 calcium flux – cell-based, second round, Fluo4, HEK293 TRPC4beta/mu-opioid, 1 µM, confirmation (AID 2637;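 active means calcium signal ratio cut to more than 3 SD under the fully stimulated control mean yet still positive, in both repeats and the primary screen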); conditions: at 1 µM; stronger effect = higher value
[7] = molecular target: Short transient receptor potential channel 4 (Mus musculus) (UniProt Q9QUQ5); assay: block of DAMGO-driven TRPC4 calcium entry – cell-based, HEK293 TRPC4/mu-opioid, Fluo-4 calcium, dose response (AID 434942;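 active means primary screen inhibitor hit that blocks the TRPC4 channel at some tested dose, yielding a dose curve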)
[8] = molecular target: Short transient receptor potential channel 6 (Mus musculus) (UniProt Q61143); assay: TRPC6 blockade by TRPC4 inhibitor hits – cell-based, HEK293, membrane potential dye, duplicate, selectivity assay for TRPC4 inhibitor project, confirmation (AID 434948;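 active means active in primary screen and both duplicates, each dropping signal beyond three positive-control SD with fluorescence still positive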); conditions: HEK293 TRPC6, membrane potential dye fluorescence, at 10 µM, stimulated with maximal-effect acetylcholine; stronger effect = higher value
Chain of Short transient receptor potential channel 6 (Mus musculus) (Q61143 whole entry, looked up): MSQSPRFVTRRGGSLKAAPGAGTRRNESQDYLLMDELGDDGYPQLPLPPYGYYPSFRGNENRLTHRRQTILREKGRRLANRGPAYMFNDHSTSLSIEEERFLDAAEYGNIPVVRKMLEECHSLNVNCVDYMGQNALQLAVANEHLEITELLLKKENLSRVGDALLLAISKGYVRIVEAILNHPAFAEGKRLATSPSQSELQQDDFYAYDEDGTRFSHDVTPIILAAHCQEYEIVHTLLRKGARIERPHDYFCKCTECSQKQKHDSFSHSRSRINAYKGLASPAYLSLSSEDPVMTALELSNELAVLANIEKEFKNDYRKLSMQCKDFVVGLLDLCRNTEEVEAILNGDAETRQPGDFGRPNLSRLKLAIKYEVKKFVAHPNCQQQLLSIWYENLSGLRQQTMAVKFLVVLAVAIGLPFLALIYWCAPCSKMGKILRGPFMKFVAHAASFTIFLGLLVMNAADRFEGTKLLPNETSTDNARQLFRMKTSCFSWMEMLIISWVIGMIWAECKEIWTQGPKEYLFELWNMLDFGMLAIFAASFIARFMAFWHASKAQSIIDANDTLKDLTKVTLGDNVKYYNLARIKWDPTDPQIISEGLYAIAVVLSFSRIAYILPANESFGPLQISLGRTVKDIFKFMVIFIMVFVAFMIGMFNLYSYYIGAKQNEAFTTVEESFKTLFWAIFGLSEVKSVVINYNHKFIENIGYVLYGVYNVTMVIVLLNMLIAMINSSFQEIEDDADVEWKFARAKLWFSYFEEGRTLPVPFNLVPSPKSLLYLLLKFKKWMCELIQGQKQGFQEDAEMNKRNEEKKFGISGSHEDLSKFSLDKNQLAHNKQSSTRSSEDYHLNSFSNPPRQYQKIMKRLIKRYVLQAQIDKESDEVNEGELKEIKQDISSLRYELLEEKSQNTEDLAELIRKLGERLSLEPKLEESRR

[9] = molecular target: Short transient receptor potential channel 6 (Mus musculus) (UniProt Q61143); assay: TRPC6 opening by TRPC4 activator hits – cell-based, HEK293, membrane potential dye, duplicate, selectivity assay for TRPC4 activator project, confirmation (AID 434950;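 active means membrane potential signal rise above negative control mean plus 3 SD in both duplicates, also active in the earlier TRPC4 screen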;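 on activation: 0% = buffer only wells and 100% = acetylcholine maximal-effect wells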); conditions: HEK293 TRPC6, membrane potential fluorescence, at 10 µM; activation: stronger effect = higher value; outcome: activation
[10] = molecular target: Short transient receptor potential channel 6 (Mus musculus) (UniProt Q61143); assay: positive modulators of mouse TRPC6 channel – HEK293 cells, membrane potential dye, duplicate, selectivity assay for TRPC4 potentiator project, confirmation (AID 434952;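 active means compound raising the membrane signal above positive-control mean plus 3 SD in both repeats, and a primary screen hit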); conditions: HEK293 TRPC6, membrane potential dye fluorescence, at 10 µM, maximal acetylcholine added after compound; stronger effect = higher value
[11] = molecular target: Short transient receptor potential channel 4 (Mus musculus) (UniProt Q9QUQ5); assay: calcium flux activators in TRPC4/5HT1a cells, counter-screen for TRPC4 activator project, cell-based, second counter screen, HEK293 TRPC4/5HT1a, Fluo-4 (AID 434977;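 active means calcium signal rise above buffer-control mean plus 5 SD in both duplicates, and also a hit in the primary screen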;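 further: plate controls were assay buffer for no effect and maximal serotonin response for full effect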); conditions: Fluo-4 calcium flux, at 10 µM; stronger effect = higher value
[12] = serotonin-gated TRPC4 signal block – cell-based, second counter screen, HEK293 TRPC4/5HT1a, Fluo-4, counter-screen for TRPC4 inhibitor project, confirmation (AID 434978;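 active means primary screen active whose calcium signal fell more than 3 SD beyond the full-serotonin control mean in both duplicate plates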;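 on outcome: serotonin given first at submaximal then at maximal dose after compound preincubation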); conditions: Fluo-4 calcium flux, at 10 µM, serotonin added to trigger calcium flux; stronger effect = higher value
[13] = system: TRPC4 (mouse), co-expressed with 5HT1a in HEK293; assay: enhancement of serotonin-evoked TRPC4 response – cell-based, second counter screen, HEK293 TRPC4/5HT1a, Fluo-4, counter-screen for TRPC4 potentiator project, confirmation (AID 434979;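 active means signal rise over 3 SD above mean of control wells given weak agonist, in both repeats and first screen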); conditions: Fluo-4 calcium flux, at 10 µM, serotonin added at its EC20 dose; stronger effect = higher value
[14] = nonspecific calcium rise without TRPC4 – cell-based, HEK293 mu-opioid receptor line, counter-screen for TRPC4 activator project, confirmation (AID 449723;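 active means hit in primary screen, with calcium signal over 5 SD above buffer well mean in both duplicates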;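 further: counter screen cells carry the mu-opioid receptor alone and lack TRPC4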); conditions: HEK293 mu-opioid cells, Fluo-4 calcium fluorescence, at 10 µM; stronger effect = higher value
[15] = nonspecific potentiation of DAMGO calcium response – cell-based, HEK293 mu-opioid receptor line, counter-screen for TRPC4 allosteric potentiator project, confirmation (AID 449724;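 active means calcium signal rise more than 3 SD above the low-dose agonist control mean, in both duplicate plates and the primary screen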); conditions: HEK293 mu-opioid receptor cells, Fluo-4 calcium flux, at 10 µM, compound added before EC20 DAMGO stimulus; stronger effect = higher value
[16] = molecular target: Short transient receptor potential channel 4 (Mus musculus) (UniProt Q9QUQ5); assay: DAMGO-gated TRPC4 membrane potential modulation – cell-based, second specificity screen, HEK293 TRPC4/mu-opioid, selectivity assay for TRPC6 inhibitor project, confirmation (AID 2776;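 active means compounds whose fluorescence signal differed from control wells by over 3 SD, either direction, in both duplicate plates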); conditions: HEK293 TRPC4/MOR, membrane potential dye fluorescence, at 10 µM, channel activated by saturating DAMGO dose; stronger effect = higher value
[17] = system: transient receptor potential cation channel C4 (TRPC4), mouse; assay: membrane potential change in TRPC4 cells – cell-based, HEK293 TRPC4/mu-opioid, membrane potential dye, selectivity assay for TRPC6 inhibitor project, confirmation (AID 2777;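 active means rise or fall in signal beyond 3 SD of buffer-only wells in both replicate plates, either sign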;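 further: integrated kinetic ratio of fluorescence range over baseline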); conditions: membrane potential fluorescence, at 10 µM
[18] = parental HEK293 depolarization signal interference – cell-based, second counter screen, counter-screen for TRPC6 inhibitor project, confirmation (AID 2779); conditions: parental HEK293 membrane potential dye fluorescence; at 10 µM; maximal acetylcholine challenge after compound addition
[19] = nonspecific voltage dye signal in HEK293 – cell-based, parental HEK293, counter-screen for TRPC6 inhibitor project, confirmation (AID 2780;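 active means membrane potential signal shifting up or down by more than 3 SD of buffer-only wells, on both duplicate plates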;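 on membrane potential signal change: plate controls were buffer EC0 wells for no effect and acetylcholine ECmax wells for full effect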); conditions: parental HEK293 membrane potential dye fluorescence; at 10 µM
[20] = molecular target: Short transient receptor potential channel 6 (Mus musculus) (UniProt Q61143); assay: blockers of TRPC6 cation channel activity – HEK293 cells, membrane potential dye, duplicate, confirmation (AID 488960;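 active means fluorescence ratio falls more than 5 SD below the full-stimulation control mean, in both duplicate runs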;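 on inhibition: integrated fluorescence ratio of peak minus minimum over baseline after agonist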); conditions: ACh-evoked depolarization, at 10 µM; stronger effect = higher value
[21] = molecular target: Short transient receptor potential channel 6 (Mus musculus) (UniProt Q61143); assay: mouse TRPC6 channel activators, confirmation, HEK293 cells, membrane potential dye, duplicate (AID 488961;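 active means ratio signal rise beyond 5 SD above unstimulated control wells' mean, seen in both duplicate runs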); conditions: HEK293-TRPC6 membrane potential dye fluorescence, FDSS, at 10 µM; stronger effect = higher value
[22] = molecular target: Potassium voltage-gated channel subfamily KQT member 1 (Homo sapiens) (UniProt P51787); assay: blockers of human KCNQ1 channel – cell-based, Tl flux, duplicate, confirmation (AID 588353;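 active means primary screen active, with duplicate mean exceeding buffer control mean plus 3 SD of buffer wells, cut at about 28% in these data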;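 further: 0% = buffer control ratio and 100% = XE991 inhibitor control ratio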); conditions: KCNQ1 cell line, FluxOR thallium flux fluorescence, at 10 µM, stronger effect = higher value
Chain of Potassium voltage-gated channel subfamily KQT member 1 (Homo sapiens) (P51787 whole entry, looked up): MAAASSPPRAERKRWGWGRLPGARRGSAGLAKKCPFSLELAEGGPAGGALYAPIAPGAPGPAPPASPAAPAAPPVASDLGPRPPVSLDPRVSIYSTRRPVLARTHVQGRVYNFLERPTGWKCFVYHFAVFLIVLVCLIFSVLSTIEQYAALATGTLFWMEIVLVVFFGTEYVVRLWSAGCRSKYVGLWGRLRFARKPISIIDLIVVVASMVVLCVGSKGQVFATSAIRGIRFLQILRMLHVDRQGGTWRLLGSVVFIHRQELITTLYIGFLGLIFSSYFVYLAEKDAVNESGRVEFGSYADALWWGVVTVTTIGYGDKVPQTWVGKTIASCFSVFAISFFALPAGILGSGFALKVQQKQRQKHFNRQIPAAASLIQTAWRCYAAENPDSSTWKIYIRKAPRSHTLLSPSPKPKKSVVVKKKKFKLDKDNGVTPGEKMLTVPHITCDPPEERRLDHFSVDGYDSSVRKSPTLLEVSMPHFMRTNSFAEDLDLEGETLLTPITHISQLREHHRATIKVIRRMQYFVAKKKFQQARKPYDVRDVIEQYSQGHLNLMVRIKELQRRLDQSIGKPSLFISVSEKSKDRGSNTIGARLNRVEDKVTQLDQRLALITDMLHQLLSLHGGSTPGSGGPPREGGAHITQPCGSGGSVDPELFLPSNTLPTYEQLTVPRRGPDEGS

[23] = nonspecific activity in CHO-K1 cells without KCNQ1 – parental CHO cells, Tl flux, counter-screen for KCNQ1 inhibitor project (AID 588366;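 active means mean of duplicate thallium-flux fluorescence ratios in parental host cells more than 5 SD below the buffer control mean, cut at about 0.38 in these data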;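 further: ratio is peak minus minimum fluorescence divided by baseline fluorescence; actives read low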); conditions: parental CHO-K1, FluxOR thallium flux fluorescence ratio; at 10 µM; stronger effect = lower value; zero means no signal rise above baseline
[24] = molecular target: Potassium voltage-gated channel subfamily KQT member 2 (Rattus norvegicus) (UniProt O88943); assay: block of rat KCNQ2 potassium channel – cell-based, selectivity assay for KCNQ1 inhibitor project (AID 651746;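 active means mean percent inhibition of the KCNQ2 thallium signal more than 5 SD above the buffer-only control wells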;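 further: KCNQ2 expressed in CHO cells; 0% = buffer control wells and 100% = XE-991 inhibitor control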); conditions: KCNQ2 cells, FluxOR thallium flux fluorescence, at 10 µM; stronger effect = higher value
Chain of Potassium voltage-gated channel subfamily KQT member 2 (Rattus norvegicus) (O88943 whole entry, looked up): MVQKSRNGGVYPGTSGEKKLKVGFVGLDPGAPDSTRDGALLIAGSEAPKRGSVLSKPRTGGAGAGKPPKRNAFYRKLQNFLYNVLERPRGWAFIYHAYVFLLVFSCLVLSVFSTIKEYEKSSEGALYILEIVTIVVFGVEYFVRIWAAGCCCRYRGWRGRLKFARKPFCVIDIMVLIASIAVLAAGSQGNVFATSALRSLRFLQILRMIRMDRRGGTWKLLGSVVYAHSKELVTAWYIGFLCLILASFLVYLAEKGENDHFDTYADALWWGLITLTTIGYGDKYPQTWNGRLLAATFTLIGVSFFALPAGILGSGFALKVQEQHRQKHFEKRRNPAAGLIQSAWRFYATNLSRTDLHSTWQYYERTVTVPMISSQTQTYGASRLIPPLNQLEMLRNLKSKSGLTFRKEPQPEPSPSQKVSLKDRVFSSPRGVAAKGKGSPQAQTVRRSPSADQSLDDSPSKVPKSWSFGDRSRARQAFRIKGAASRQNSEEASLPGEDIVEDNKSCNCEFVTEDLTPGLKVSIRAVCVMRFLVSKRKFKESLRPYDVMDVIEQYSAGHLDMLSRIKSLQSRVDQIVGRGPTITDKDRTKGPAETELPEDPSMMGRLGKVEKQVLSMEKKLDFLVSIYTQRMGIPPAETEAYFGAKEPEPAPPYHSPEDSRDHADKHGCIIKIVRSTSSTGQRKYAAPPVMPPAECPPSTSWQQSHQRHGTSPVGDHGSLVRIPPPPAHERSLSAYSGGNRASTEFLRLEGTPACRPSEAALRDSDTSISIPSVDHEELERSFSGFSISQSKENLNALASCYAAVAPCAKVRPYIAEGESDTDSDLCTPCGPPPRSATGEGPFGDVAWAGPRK

[25] = molecular target: Potassium voltage-gated channel subfamily E member 1 (Homo sapiens) + Potassium voltage-gated channel subfamily KQT member 1 (Homo sapiens) (UniProt P15382+P51787); assay: block of human IKs channel complex – CHO-K1 cells, thallium flux, FluxOR, selectivity assay for KCNQ1 inhibitor project (AID 652147;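 active means mean percent inhibition of duplicate wells above the buffer-only control mean plus 3 SD of those controls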); conditions: KCNQ1/KCNE1 cells, FluxOR thallium flux fluorescence, at 10 µM; stronger effect = higher value
Chain of Potassium voltage-gated channel subfamily E member 1 (Homo sapiens) + Potassium voltage-gated channel subfamily KQT member 1 (Homo sapiens) (P51787 whole entry, looked up): as the sequence (P51787 whole entry, looked up) above

CCCCc1cc(O)c(CCCC)c(O)c1
active: activation [1] 63% | potentiation [4] 14% | activation [11] 44.6% | activation [14] 34.5%
inactive: outcome [2] | outcome [3] | outcome [5] | outcome [6] | outcome [7] | outcome [8] | outcome [9] | outcome [10] | outcome [12] | outcome [13] | outcome [15]

CCCCCOc1ccc(CSC2=NCCN2)cc1[N+](=O)[O-]
active: inhibition [16] 59% | inhibition [20] 54.9%
inactive: outcome [17] | outcome [18] | outcome [19] | outcome [21]

Cn1c(=O)n(C)c2cc(C(=O)Nc3ccc4c(c3)OCO4)ccc21
active: activity change, negative = inhibition [17] -23.4% | membrane potential signal change [19] -371%
inactive: outcome [16] | outcome [18] | outcome [20] | outcome [21]

CN(C)CCOC(=O)C(c1ccccc1)C1(O)CCCC1 (configuration not stated)
active: signal change vs control [18] -39.5% | membrane potential signal change [19] 0.13% | inhibition [20] 90.5%
inactive: outcome [16] | outcome [17] | outcome [21]

CCN(CC)c1ccc2cc(C(N)=O)/c(=N\NC(=O)c3ccncc3)oc2c1
inactive: outcome [20] | outcome [21]
active: inhibition [16] 70.5% | activity change, negative = inhibition [17] 31.7% | signal change vs control [18] -52% | membrane potential signal change [19] 1.95%

CC1Cc2ccccc2N1C(=O)CSc1nc2c(c(=O)n(C)c(=O)n2C)n1Cc1ccccc1 (configuration not stated)
inactive: outcome [2] | outcome [4] | outcome [6] | outcome [8] | outcome [10] | outcome [14] | outcome [15]
active: activation [1] 320% | potentiation [3] 65% | inhibition [5] 83% | activation [9] 37.5% | activation [11] 85.8% | inhibition [12] 11.2% | potentiation [13] 18.8%

CCCc1cc(=S)n2c([nH]c3ccccc32)c1C#N
active: activity change, negative = inhibition [17] 33.6% | membrane potential signal change [19] 22.1% | inhibition [20] 51.5% | inhibition [22] 80.5% | inhibition [24] 91.3%
inactive: outcome [16] | outcome [18] | fluorescence ratio (Tl flux) [23] 0.394 | outcome [25]

CCOC(=O)N1CCC(NC(=O)CN2C(=O)COc3ccc(C(C)(C)C)cc32)CC1
inactive: outcome [16] | outcome [17] | outcome [18] | outcome [19] | outcome [20]

Cn1c(O)c(/C=N/NC(=O)c2cc3ccccc3cc2O)c2ccccc21
inactive: outcome [2] | outcome [3] | outcome [5] | outcome [6] | outcome [7] | outcome [8] | outcome [12]
active: activation [1] 81% | potentiation [4] 27% | activation [9] 524% | potentiation, percent of control [10] 238% | activation [11] 59.2% | potentiation [13] 17.8% | activation [14] 82.4% | activation [15] 879%
